# From the supplement of paper PMC12669032
# Values without a mark were called inactive.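 The calls were made as follows: active = AUC reduced over 20% with Padj below 0.05 in at least 2 of 3 replicates; inactive = otherwise.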
# What was measured:
# Test in all cases: growth AUC relative to DMSO control (median of replicates) (fraction); higher = more growth (less inhibition), active = hit call of the paper
# Conditions in all cases: 20 µM; 24 h
# Akkermansia muciniphila = tested on: Akkermansia muciniphila
# In short: (§1)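 Gut bacterial monocultures in mGAM were treated with 20 µM compound (1% DMSO) and grown anaerobically at 37 °C in round-bottom 96-well plates from OD600 0.05. OD600 was read hourly for 24 h, with the minimum OD set to 0. Area under the growth curve was normalised to the plate median of solvent-only wells, or to row and column medians on the industrial chemical plate. Each value is the median of three biological replicates, each grown on a separate day.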
# Bacteroides caccae = tested on: Bacteroides caccae
# In short: as §1
# Bacteroides clarus = tested on: Bacteroides clarus
# In short: as §1
# Bacteroides dorei = tested on: Bacteroides dorei
# In short: as §1
# Bacteroides stercoris = tested on: Bacteroides stercoris
# In short: as §1
# [1] = tested on: Bacteroides thetaiotaomicron
# In short: as §1
# Bacteroides uniformis = tested on: Bacteroides uniformis
# In short: as §1
# [2] = tested on: Bifidobacterium longum subsp. longum
# In short: as §1
# Clostridium difficile = tested on: Clostridium difficile
# In short: as §1
# Collinsella aerofaciens = tested on: Collinsella aerofaciens
# In short: as §1
# Coprococcus comes = tested on: Coprococcus comes
# In short: as §1
# Escherichia coli ED1a = tested on: Escherichia coli ED1a
# In short: as §1
# Escherichia coli IAI1 = tested on: Escherichia coli IAI1
# In short: as §1
# Eubacterium rectale = tested on: Eubacterium rectale
# In short: as §1
# [3] = tested on: Fusobacterium nucleatum subsp. animalis
# In short: as §1
# Lactobacillus gasseri = tested on: Lactobacillus gasseri
# In short: as §1
# Lactobacillus paracasei = tested on: Lactobacillus paracasei
# In short: as §1
# Odoribacter splanchnicus = tested on: Odoribacter splanchnicus
# In short: as §1
# [4] = tested on: Parabacteroides distasonis
# In short: as §1
# Parabacteroides merdae = tested on: Parabacteroides merdae
# In short: as §1
Compound,growth AUC (Akkermansia muciniphila),growth AUC (Bacteroides caccae),growth AUC (Bacteroides clarus),growth AUC (Bacteroides dorei),growth AUC (Bacteroides stercoris),growth AUC [1],growth AUC (Bacteroides uniformis),growth AUC [2],growth AUC (Clostridium difficile),growth AUC (Collinsella aerofaciens),growth AUC (Coprococcus comes),growth AUC (Escherichia coli ED1a),growth AUC (Escherichia coli IAI1),growth AUC (Eubacterium rectale),growth AUC [3],growth AUC (Lactobacillus gasseri),growth AUC (Lactobacillus paracasei),growth AUC (Odoribacter splanchnicus),growth AUC [4],growth AUC (Parabacteroides merdae)
CCOc1cc(Oc2ccc(C(F)(F)F)cc2Cl)ccc1[N+](=O)[O-],1.08,0.966,1.01,0.917,0.905,1.01,0.992,1.03,0.993,0.881,0.602 (active),1.01,0.979,0.989,1.09,0.939,0.955,1.08,1.01,0.954
O=C(NC(=O)c1ccccc1Cl)Nc1ccc(OC(F)(F)F)cc1,1.06,0.915,0.964,0.927,0.802,0.962,1.01,0.986,0.946,0.937,0.949,0.97,0.952,1.04,0.728,0.856,0.892,1.04,0.965,0.971
CCSC(C)CC1CC(=O)C(/C(CC)=N/OC/C=C/Cl)=C(O)C1 (mixture of isomers),1.13,1.05,1.03,1.01,1.11,1.01,1.02,1.01,1.04,1.04,1.06,1.03,1.01,1.03,1.1,0.865,1.06,1.02,0.958,1.02
O=C(O)C(Cl)Cl,0.875,0.977,0.966,1.02,0.994,0.999,1.01,1.01,1,0.981,0.959,1.01,0.966,0.977,1.04,1.04,1.05,0.997,0.998,1.03
CN(C)C(CSS(=O)(=O)c1ccccc1)CSS(=O)(=O)c1ccccc1,1.14,0.966,0.999,1.01,1.01,1.06,1.06,1.02,0.901,0.938,1.03,0.97,1.01,1.53,0.932,0.85,0.95,0.98,0.95,0.992
CCS(=O)(=O)c1cccnc1S(=O)(=O)NC(=O)Nc1nc(OC)cc(OC)n1,0.976,1.01,0.983,0.993,0.963,0.981,0.974,0.995,0.942,1,0.968,1,0.999,0.943,0.912,1.01,0.996,0.897,1.02,0.993
CC1(C)C(C=C(Cl)Cl)[C@@H]1C(=O)O[C@@H](C#N)c1ccc(F)c(Oc2ccccc2)c1 (stereo not given in full),0.998,0.986,1.01,1.01,0.992,1,0.976,0.983,0.996,0.96,0.984,0.956,1,1,0.878,0.823,0.99,1.01,1.03,0.991
CCOP(=S)(OCC)SCCS(=O)(=O)CC,1.05,1.02,1,0.977,1.03,0.99,0.986,1.01,1,0.995,1.02,1.05,0.994,1.02,1,0.903,1.01,1.06,1.04,0.991
N#Cc1nn(-c2c(Cl)cc(C(F)(F)F)cc2Cl)c(N)c1C(F)(F)F,1.08,0.898,0.741 (active),0.773,0.626,1.01,0.97,0.858,0.609 (active),0.967,0.885,0.986,0.978,1.01,0.842,0.801,0.927,0.696,0.791 (active),0.834
COP(=O)(OC)SCn1c(=O)oc2cc(Cl)cnc21,0.883,1.02,0.983,1.02,1.01,1.01,1.03,1.01,1,1.03,1.11,1.01,1,0.986,0.983,1.08,1.05,1,1.08,1
CNC(=O)O/N=C(\C)C(C)S(C)(=O)=O (stereo not given),1.15,0.99,1.01,0.969,0.931,1.03,1.01,1.27,0.98,0.953,1.02,0.961,0.979,1.03,0.972,0.905,0.894,1.11,0.955,0.956
CNC(=O)Oc1cccc2c1OC(C)(C)C2,1.1,0.964,1.01,0.999,1.02,0.998,1,0.996,1,1.04,1.02,1.04,0.985,1.02,1.07,0.946,0.994,1.06,0.992,1
C[C@@H](Oc1ccc(Oc2ncc(C(F)(F)F)cc2Cl)cc1)C(=O)O,0.971,0.97,0.964,0.942,1.02,0.992,0.975,0.912,0.99,0.994,1,0.97,0.994,0.973,1.02,0.94,0.972,0.98,0.989,0.996
CCOCCN(C(=O)CCl)C(=C(C)C)c1ccccc1,0.903,1.01,0.998,1,0.967,0.937,0.944,1.04,0.954,1.02,0.999,0.98,0.976,0.982,0.986,0.935,1.01,0.978,0.955,1
O=c1ccc(=O)[nH][nH]1,1.2,0.973,1.01,0.989,0.951,1,1.05,1.62,0.954,0.92,0.996,0.973,0.976,1.06,0.877,0.957,1.11,1.08,1.01,0.99
CCN(Cc1ccc(Cl)nc1)/C(=C/[N+](=O)[O-])NC,0.913,0.991,0.991,0.975,0.939,0.972,1.01,0.983,0.981,0.976,0.959,1.04,0.987,0.948,0.928,0.966,0.992,0.95,1.04,0.989

Compound,growth AUC (Akkermansia muciniphila),growth AUC (Bacteroides caccae),growth AUC (Bacteroides clarus),growth AUC (Bacteroides dorei),growth AUC (Bacteroides stercoris),growth AUC [1],growth AUC (Bacteroides uniformis),growth AUC [2],growth AUC (Clostridium difficile),growth AUC (Collinsella aerofaciens),growth AUC (Coprococcus comes),growth AUC (Escherichia coli ED1a),growth AUC (Escherichia coli IAI1),growth AUC (Eubacterium rectale),growth AUC [3],growth AUC (Lactobacillus gasseri),growth AUC (Lactobacillus paracasei),growth AUC (Odoribacter splanchnicus),growth AUC [4],growth AUC (Parabacteroides merdae)
Clc1c(Cl)c(Cl)c(Cl)c(Cl)c1Cl,0.994,1.01,1,1.04,1.08,1,0.992,0.981,1,1.06,1,1.01,1.01,1.02,0.98,1.07,0.936,1.03,1.03,1.03
CC(C)OP(=O)(OC(C)C)SCc1ccccc1,1.12,0.976,0.99,0.981,0.997,0.964,0.968,0.902,0.968,1,1.03,1.01,0.984,1.09,1.01,0.959,1.01,1.05,0.866,0.988
C[C@H]1[C@H](c2ccc(Cl)cc2)SC(=O)N1C(=O)NC1CCCCC1,0.988,0.91,0.965,0.945,1.13,0.952,0.943,0.923,0.987,0.928,1.03,1,0.996,1.05,1.07,0.791,1.03,0.832,0.725,0.947
COP(=O)(OC)OC1=C(Cl)C2C=CCC12 (stereo not given),1.03,0.928,0.995,1,1.42,1.02,1.02,1.01,1,0.964,0.999,0.968,1.03,1.01,1.04,0.957,1.02,0.892,0.975,1.03
CCC(C)(NC(=O)c1cc(Cl)c(C)c(Cl)c1)C(=O)CCl (stereo not given),0.877,0.949,0.895,0.967,0.86,0.908,0.861,0.953,0.496 (active),1,0.945,1.01,0.995,0.892,0.906,0.942,1.02,0.914,0.643 (active),0.907
COC(=O)N(OC)c1ccccc1COc1ccn(-c2ccc(Cl)cc2)n1,0.936,0.803,0.91,0.972,1.09,0.91,0.861,1.03,0.989,1,0.998,1.02,0.99,1.1,1.19,0.88,0.988,0.881,0.57 (active),0.911
CC(Oc1ccc(Oc2nc3ccc(Cl)cc3o2)cc1)C(=O)O (racemic),0.992,1.05,0.995,0.996,1.25,0.996,0.962,1.03,0.987,1.03,1.05,1.02,0.997,1.03,1.12,1.04,1.07,0.923,1.04,0.97
O=S(=O)(Oc1ccc(Cl)cc1)c1ccc(Cl)cc1,1.09,0.97,0.998,0.812,0.973,0.972,0.995,1.02,1.01,0.961,1.01,0.971,1,1.08,1.09,0.84,0.926,0.983,0.761 (active),0.945
CC(C)OC(=O)C(O)(c1ccc(Br)cc1)c1ccc(Br)cc1,0.997,0.883,0.779 (active),0.933,0.239 (active),0.93,0.923,0.96,0.982,0.928,0.905,1.01,1.01,0.912,1.01,0.918,0.981,1.05,0.854,0.868
CC(=O)CC(c1ccc(Cl)cc1)c1c(O)c2ccccc2oc1=O (stereo not given),0.928,0.939,0.873,0.958,0.91,0.938,0.777 (active),0.939,1.04,1.01,0.987,0.952,1.02,0.881,0.929,1.3,0.982,0.971,0.787 (active),0.954
CC(C)(COCc1cccc(Oc2ccccc2)c1)c1ccc(OC(F)(F)Br)cc1,0.955,0.982,0.973,1.01,1.04,0.976,1.02,0.966,1.01,0.953,0.961,0.999,0.995,0.903,0.939,1.01,1.05,0.988,1.01,0.979
C[C@@H](Oc1ccc(Oc2cnc3cc(Cl)ccc3n2)cc1)C(=O)O,1.07,0.938,1.05,1,1.29,0.986,0.988,0.964,0.989,0.976,1.05,1.02,1,0.987,1.08,0.997,1.04,0.97,0.983,1.03
COC(=O)c1cc(Oc2ccc(Cl)cc2Cl)ccc1[N+](=O)[O-],1.02,0.953,0.793 (active),0.973,0.436 (active),0.968,0.814,1.02,0.905,0.901,0.993,0.985,0.982,1.11,0.975,0.933,0.928,0.934,0.449 (active),0.958
O=C(O)COc1nc(Cl)c(Cl)cc1Cl,1.13,0.874,0.989,0.94,1.19,1,0.993,1.04,0.963,0.99,0.867,0.971,1.01,1.15,1.1,0.818,1.01,0.992,0.781,1.01
COc1nn(CSP(=S)(OC)OC)c(=O)s1,1.01,1.01,1.02,0.992,1.04,1.04,1.02,1.02,0.996,1.03,1.06,1,1,1.08,1.01,0.987,1.01,1.08,1,1.04
CC1(C)[C@H](C=C(Cl)Cl)[C@H]1C(=O)OCc1c(F)c(F)cc(F)c1F,0.957,1.02,0.992,1.07,1.03,0.993,1.04,0.954,1.08,1,1,1.01,1.03,0.957,1.04,1.02,0.947,1.02,0.999,0.989
